According to PubChem BioAssay AID651820 (National Center for Advancing Translational Sciences (NCATS), 2012):
About 12,000 (3.5%) of roughly 340,000 compounds were called active. Not shown: some 18% with an inconclusive outcome. The list comes from a sample in which actives are over-represented; it also holds similar structures and randomly drawn compounds. Values without a mark were called inactive. Calls come from the whole dose curve; as a rule, active = well fitted inhibition curve with a large enough effect; inconclusive = small, poorly fitted or top-dose-only effect, or another doubt; inactive = no such curve, though single readings can be large or run the other way. Non-standard residues stand in square brackets, D forms with d. Residues, ends and D or L forms follow the SMILES beside them. ξ: configuration not given here. Ac5c = NC1(C(=O)O)CCCC1; ξS = NC(CO)C(=O)O

Experiment: qHTS Assay for Inhibitors of Hepatitis C Virus (HCV)
Conditions: Huh7.5.1 HCVcc-Cre infection, luciferase reporter, 44 h; series mostly up to 41.8 µM; activity change, negative = inhibition: at the top concentration
Outline: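 A cell-based infection assay in which seeded cells (1,000 per well) receive test compound after 4 h, are inoculated with HCVcc-Cre at approximately 0.5 moi, and are incubated 44 h before luminescence detection.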
% is set by controls: 0 for no effect and ±100 for the full control effect; potency is the fitted concentration of half-maximal effect.

Row | Structure (SMILES) | activity change, negative = inhibition [%] | Potency
1 | O=C(CSc1nc(-c2ccccc2)cs1)Nc1cccc([N+](=O)[O-])c1 |  | 11.2 µM (active)
2 | COc1ccc(C(=NN)c2ccc(OC)cc2)cc1 | 1.54 | 
3 | CCCCC(=O)Nc1nc(C)c(-c2csc(Nc3ccc(Cl)cc3)n2)s1 |  | 8.91 µM (active)
4 | N#CC1(NC(=O)COC(=O)Cc2n[nH]c(=O)c3ccccc23)CCCCC1 | 12.1 | 
5 | CN(C(=O)c1ccc(NC(=O)Cc2cccc(NC(=O)C3CCN(C(=O)c4ccccc4)CC3)c2)cc1)C1CC1 |  | 0.562 µM (active)
6 | COc1ccc(CNC(=O)COC(=O)C2=Cc3ccccc3OC2)cc1 | 5.91 | 
7 | CCCOc1ccc(-c2nc(N)n[nH]2)cc1 | 9.2 | 
8 | Cc1cc(C)cc(NC(=O)C2CCCN(S(=O)(=O)c3ccc4[nH]c(=O)ccc4c3)C2)c1 (stereo unspecified) | -21.5 | 
9 | Cc1cc2oc(=O)cc(CN3CCN(Cc4ccccc4)CC3)c2cc1C | -11.3 | 
10 | COc1cc(C(=O)NCc2nnc(SCC(=O)c3ccc(Cl)cc3)o2)cc(OC)c1OC | -20.9 | 
11 | CN1CCN(C2Cc3ccc(Cl)cc3Sc3ccc(F)cc32)CC1 (stereo unspecified) |  | 31.6 µM (active)
12 | Oc1c(C=Nc2cccc3nsnc23)ccc2ccccc12 | -29.7 | 
13 | Cc1ccc(S(=O)(=O)N2[C@@H](c3cccc(Cl)c3)C(C(=O)O)=CC[C@H]2c2ccc(Cl)c(Cl)c2)cc1 | 22.6 | 
14 | COC(=O)CC(CC(=O)OC)n1cccc1 | 12.6 | 
15 | CCOC(=O)N(Cc1ccccc1)C1CC1 | 28.4 | 
16 | COc1ccc(C(=O)Nc2nc(-c3ccc(S(=O)(=O)N4CCOCC4)cc3)cs2)cc1 |  | 35.5 µM (active)
17 | COC(=O)c1c(-c2ccsc2)oc2ccc(-c3cc(OC)c(OC)c(OC)c3)cc12 |  | 12.6 µM (active)
18 | COc1ccc(CCC(=O)Nc2ccc(Cl)c(S(=O)(=O)N3CCOCC3)c2)cc1OC |  | 11.2 µM (active)
19 | CC(C)CC(N=C1NC(C)(C)Cc2ccccc21)C(=O)O (stereo unspecified) | 11 | 
20 | CCN1CCC(O)(/C=C/c2ccc(C)cc2)C(C(=O)/C=C/c2ccc(C)cc2)C1 (stereo unspecified) |  | 14.1 µM (active)
21 | CSc1ccccc1C(=O)OCC(=O)N1CCN(C(C)=O)CC1 | 5.57 | 
22 | CC(=O)c1c(C)[nH]c(C(=O)COc2ccc3c(C)cc(=O)oc3c2)c1C | -0.953 | 

Row | Structure (SMILES) | activity change, negative = inhibition [%] | Potency
23 | CCN(CC)CCNC(=O)c1ccc(NS(=O)(=O)c2ccc3c(c2)OCCO3)cc1 | 9.4 | 
24 | CC1CCN(c2ccc([N+](=O)[O-])c(SCCO)c2)CC1 |  | 10 µM (active)
25 | COc1ccc(C(=O)Nc2ccc(CN3CCOCC3)cc2)cc1 | 3.24 | 
26 | CC(=O)Nc1ccc(NC(=O)COC(=O)c2ccccc2C(=O)c2ccccc2)cc1 | 5.01 | 
27 | CCC(C)(C)n1nnnc1C(c1cccs1)N1CCN(c2nc3ccccc3s2)CC1 (stereo unspecified) |  | 10 µM (active)
28 | Cc1ccc(C(=O)CCC(=O)N(C)CC(=O)Nc2c(Cl)cccc2Cl)cc1 |  | inactive
29 | Cc1ccc(OCC(=O)Nc2ccccc2C(=O)NC2CC2)cc1 | -22 | 
30 | Cc1csc(SCC(=O)Nc2sccc2C#N)n1 | -12.8 | 
31 | CCc1ccc(CNC(=O)C2CCN(c3nnc(C)c4c(C)n(-c5ccc(C)cc5)nc34)CC2)cc1 |  | 8.91 µM (active)
32 | O=C(CCN1C(=O)c2ccccc2C1=O)NCCCn1ccnc1 | 21.1 | 
33 | COCCOC(=O)c1[nH]c2c(c1C)C(=O)CC(c1ccc(OC)cc1)C2 (stereo unspecified) | -18.2 | 
34 | CCOC(=O)C1=C(c2ccccc2)NC(=O)NC1c1cc(OC)c(OC)cc1OC (stereo unspecified) | 20.3 | 
35 | CCOc1ccc(CNC(=O)C2CCCN(c3nnc(C)c4c(C)n(-c5ccccc5)nc34)C2)cc1 (stereo unspecified) | -15.1 | 
36 | C/C(=N\NC(=S)Nc1ccc(C)cc1)c1cc2ccccc2o1 |  | 10 µM (active)
37 | Cc1ccc(-c2csc(NC(=O)c3cnccn3)n2)cc1C | 15.7 | 
38 | Oc1ccc(Br)cc1C=Nc1ccc2[nH]ncc2c1 | 12.4 | 
39 | Cc1n[nH]c(=O)c2c(NC(=O)CSc3ccccc3F)oc(C)c12 | -1.71 | 
40 | Cc1c(NC(=O)C(C)Oc2cccc(Cl)c2)c(=O)n(-c2ccccc2)n1C (stereo unspecified) | 7.65 | 
41 | CCN1CCN(CCCCOc2ccccc2F)CC1 | -5.52 | 
42 | O=C(COc1ccccc1F)NNC(=O)c1cc(Br)ccc1Cl | 15.1 | 
43 | COc1ccc(S(=O)(=O)N(C)CC(=O)NCCCN2CCOCC2)cc1Cl |  | inactive
44 | O=C(NCCN1CCN(Cc2ccccc2)CC1)c1cc2c(=O)[nH]c3ccccc3c2s1 |  | 12.6 µM (active)

Row | Structure (SMILES) | activity change, negative = inhibition [%] | Potency
45 | O=C(COC(=O)/C=C/c1cccc(Cl)c1)NCc1cccs1 | 17.5 | 
46 | CC(C)(C)OC(=O)C1=C(CO)CS[C@@H]2[C@H](NC(=O)Cc3ccccc3)C(=O)N12 | -8.25 | 
47 | Cc1ccc(C2(C)NC(=O)N(CC(=O)N3CC(=O)Nc4ccccc43)C2=O)cc1 (stereo unspecified) | 13.9 | 
48 | Cc1ccc(OC(=O)c2cc3ccccc3o2)cc1 | 4.88 | 
49 | CC(=O)CSc1nc(CCc2ccccc2)c(C#N)c(=O)[nH]1 | 8.11 | 
50 | O=c1c2ccccc2nc2n1C(CSCc1ccccc1)CS2 (stereo unspecified) |  | 14.1 µM (active)
51 | CC(=O)N(O)CCCCCNC(=O)CCC(=O)N(O)CCCCCNC(=O)CCC(=O)N(O)CCCCCNC(=O)CCC(=O)O | -9.7 | 
52 | CCN1CCN(C(=O)N(Cc2ccc(Cl)cc2)S(=O)(=O)c2ccc(C)cc2)CC1 | 13.5 | 
53 | Cc1nc2ccc(NC(=O)C3CCCCC3)cc2s1 | 15.5 | 
54 | CN1C(C(=O)NCC2CC2)CC2Cn3c(nc4ccccc43)C21 (stereo unspecified) | 22.1 | 
55 | O=C(NC1CCCCCC1)C1CCN(C(=O)c2ccc(Cl)cc2)CC1 | 6.16 | 
56 | O=C(CNC(=O)c1cc(S(=O)(=O)N2CCOCC2)ccc1N1CCCC1)Nc1ccc(F)c(F)c1 | 5.03 | 
57 | COc1ccc(-n2nc(C(=O)NCC(=O)N3CCCCCC3)c3ccccc3c2=O)cc1Cl |  | 11.2 µM (active)
58 | Cn1c(-c2ccc(F)cc2)cnc1SCC(=O)NCc1ccco1 | 4.53 | 
59 | O=[N+]([O-])c1ccc(NS(=O)(=O)c2ccccc2)c(Cl)c1 | -7.59 | 
60 | COc1ccccc1OCc1nnc(SCC(N)=O)n1-c1ccccc1 | 7.37 | 
61 | COc1ccc(C)cc1S(=O)(=O)NC1CCCCC1 | 14.2 | 
62 | CCOC(=O)c1ccc(NC(=O)C2CC(=O)N(c3ccc4c(c3)OCCO4)C2)cc1 (stereo unspecified) | 7.75 | 
63 | CCN(CC)S(=O)(=O)c1ccc(Cl)c(C(=O)NC(C)C(c2cccs2)N2CCCC2)c1 (stereo unspecified) |  | 14.1 µM (active)
64 | O=C(NNC(=O)C(O)c1ccccc1)NC1CCCCC1 (stereo unspecified) | 12.7 | 
65 | COc1ccccc1/C=C/C(=O)NC(=S)N1CCOCC1 | 0.814 | 
66 | CCOC(=O)c1cc(-c2ccccc2C)n(Cc2cc(C)no2)n1 | -15.8 | 

Row | Structure (SMILES) | activity change, negative = inhibition [%] | Potency
67 | O=C(O)c1ccc(S(=O)(=O)N2CCC(Cc3ccccc3)CC2)cc1 | 17 | 
68 | O=C(NCCc1ccccc1)c1cccc(NC(=O)c2ccccc2)c1 | -4.33 | 
69 | CCN(C(=O)CSc1ncnc2c1cnn2-c1ccccc1)C1CCS(=O)(=O)C1 (stereo unspecified) | -22.6 | 
70 | CC1CCCCN1CCCNC(=O)Cn1ncc2c([nH]c3ccccc32)c1=O (stereo unspecified) | 12.5 | 
71 | Cc1ccc(NC(=O)C/C(N)=N/O)cc1Cl | -10.7 | 
72 | Cc1cc(C)n(-c2nc(C(F)(F)F)nc3ccccc23)n1 | -1.56 | 
73 | CCOc1ccc(NC(=O)CN(C)C(=O)CSc2ccccc2)cc1OCC | -2.17 | 
74 | O=C(COC(=O)c1cccnc1Cl)NC12CC3CC(CC(C3)C1)C2 | 15 | 
75 | CSc1nc(C)cc(SC(C(C)=O)C(=O)Nc2ccccc2)n1 (stereo unspecified) | 21.8 | 
76 | COc1cc(C2C(C(=O)c3cccs3)=C(O)C(=O)N2CCN2CCOCC2)ccc1OCCC(C)C (stereo unspecified) | 3.65 | 
77 | CCC(C)N(C(=O)CSc1ncnc2c1cnn2-c1ccccc1)C1CCS(=O)(=O)C1 (stereo unspecified) |  | 14.1 µM (active)
78 | CC1(C)CC(=O)c2ccc(O)cc2O1 | -1.61 | 
79 | NC(N)=Nc1nc(-c2ccccc2)c2cc(Cl)ccc2n1 |  | 11.2 µM (active)
80 | CCOC(=O)C1CCCN(C(=O)CSc2nnc3nc(C)cc(C)n23)C1 (stereo unspecified) | -5.06 | 
81 | COc1cccc(CNC(=O)COc2cc(O)c3c(c2)OC(C)(C)CC3=O)c1 |  | 5.01 µM (active)
82 | Cc1ccc(C(=O)N/C(=C/c2ccc(-c3cccc([N+](=O)[O-])c3)o2)C(=O)NCCCN(C)C)cc1 |  | 11.2 µM (active)
83 | CCOC(=O)/C=C/c1ccc(C(F)(F)F)cc1S(=O)(=O)NC(C)(C)C | 4.83 | 
84 | Cc1ccc2c(c1)c1ncn(Cc3ccc(F)cc3)c(=O)c1n2C | -22.6 | 
85 | COc1cc(OC)cc(C(=O)NCC(=O)OCC(=O)NC(C)CCc2ccccc2)c1 (stereo unspecified) | 4.6 | 
86 | COc1ccc(-c2nnc(SC(C)C(=O)NC3CC3)o2)cc1 (stereo unspecified) | 4.88 | 
87 | COc1ccc(C(=O)OCC(=O)Nc2ccc3[nH]c(=O)[nH]c3c2)c(OC)c1OC | -8.43 | 
88 | CCOC(=O)C(CO)NC(=O)C1(NC(C)=O)CCCC1 (stereo unspecified) (Ac-[Ac5c]-[ξS]-OEt) | 10.5 | 

Row | Structure (SMILES) | activity change, negative = inhibition [%] | Potency
89 | Cc1cccc(Cn2c(N3CCN(c4ccccc4)CC3)nc3c2c(=O)n(C)c(=O)n3C)c1 |  | 14.1 µM (active)
90 | CC1CCCCC1NC(=O)COc1ccc(C#N)cc1 (stereo unspecified) | 11.6 | 
91 | Cc1ccc(NC(=O)C(C)OC(=O)Cc2c[nH]c3ccccc23)cc1S(=O)(=O)N1CCOCC1 (stereo unspecified) | -6.29 | 
92 | CCn1c(Cc2ccccc2)nnc1SCc1nc2ccccc2c(=O)[nH]1 | 1.37 | 
93 | Cc1cccc(NC(=O)Nc2ccc(OCc3ccccc3)cc2)n1 | -13.2 | 
94 | Cn1c(=O)cc(SCC(=O)N2CCN(C(=O)c3ccco3)CC2)c2ccccc21 | -1.57 | 
95 | CC(OC(=O)c1ccc([N+](=O)[O-])cc1)C(=O)NCC1CCCCC1 (stereo unspecified) | -7.4 | 
96 | Cc1cc(C)n(CC(O)COc2ccc(C(C)(C)C)cc2)n1 (stereo unspecified) | 12.2 | 
97 | CC(=O)c1ccc(NC(=O)C2CCCN2S(=O)(=O)c2cccs2)cc1 (stereo unspecified) | 8.62 | 
98 | CC1CCN(c2c(NCc3ccc(C(=O)NCc4ccccc4)cc3)c(=O)c2=O)CC1 | -9.89 | 
99 | CCOc1ccc(S(=O)(=O)Nc2ccc(C(=O)NCCCN3CCCC3=O)cc2)cc1 | -0.358 | 
100 | CC(CN1CCOCC1)OC(=O)c1ccc(Cl)cc1Cl (stereo unspecified) | 17.4 | 
101 | O=C(N/N=C/c1c[nH]c2ccccc12)c1ccccc1O | 7.77 | 
102 | COC(=O)c1ccc(/C=C/c2c(-c3ccc(OC)cc3)sc3ccccc23)cc1 | 20.7 | 
103 | COc1cc(C(=O)NC2CCN(C)CC2)ccc1Nc1ncc2c(n1)N(C1CCC(O)CC1)CCC(=O)N2C (stereo unspecified) | -26.6 | 
104 | Cc1ccccc1-n1c(SCC(=O)NCc2cccs2)nnc1-c1ccncc1 | -5.89 | 
105 | Cc1ccc(S(=O)(=O)N2CCN(C(=O)COC(=O)/C=C/c3cccc(Cl)c3)CC2)c(C)c1 | -24.1 | 
106 | Cn1c(=O)n(C)c2cc(S(=O)(=O)N3CCCc4ccccc43)ccc21 | -14.2 | 
